# CSC inhib: cancer stem cell inhibition; cancer stem cell-like cells viability, luminescence; inhibition, % at 7.5 µM; actives 1.1% (n = 300,000); in the data active means inhibition above about 75%; tested in HMLE shEcad cells
# Beta cell apopt: blocks beta cell apoptosis | INS-1E cytokine-induced death, ATP luminescence, 48 h; percent of positive-control rescue, neutral wells zero | protection from apoptosis, % (concentration not given with the values) | actives 0.8% (n = 300,000);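 active means Every replicate reaches about 75%, or at least half do and their mean reaches it too, limit read from the data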;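 further: 0% = cytokine-treated negative control wells and 100% = positive control rescue; higher means more ATP so stronger rescue from cytokine killing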
# MPTP inh: inhibitors of mitochondrial permeability transition pore; actives 1.4% (n = 360,000); isolated mouse mitochondria, Ca2+ swelling absorbance, 30 min; inhibition, % at 10 µM; AID 602449;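 active means inhibition of 50% or more, scaled per plate between neutral and stimulator controls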;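 further: 0% = DMSO wells given calcium and 100% = 1 mM EGTA wells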
# GRIN3A LBD mod: NR3A (human) ligand-binding domain modulation; NR3A LBD differential scanning fluorimetry, Tm shift; 0% = protein alone, 100% = glycine-bound protein; Tm shift relative to glycine control, % at 25 µM; actives 2.5% (n = 340,000);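 active means melting temperature shift of at least 10% of the positive control shift, at one fixed dose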
# SKKanGAS inh: inhibitors of SKKanGAS S. pyogenes growth in kanamycin (SK-promoter or general growth effect); actives 1.3% (n = 300,000); BacTiter-Glo, 6 h; inhibition, % at 7.5 µM; AID 1662;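 active means mean replicate score, as percent of positive control median, at least 50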;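 further: strain carries kanamycin resistance gene driven by streptokinase promoter and grows in 40 µg/ml kanamycin; loss of luminescence reflects streptokinase promoter inhibition or plain growth inhibition; 0% = median of DMSO wells and 100% = positive control at its reference dose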
# Mdm2-MdmX inh: human Mdm2/MdmX binding inhibition; inhibition, % at 8 µM; actives 3% (n = 330,000); SaOS-2 split-luciferase Mdm2/MdmX complementation, luminescence; AID 485346;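 active means inhibition of at least 50% at 8 µM in the primary screen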
# Starred values were filed as active, the others as inactive; ? = inconclusive; . = no result shown. Shown are actives, neighbours in structure and some others; about 6.9% of the full set was active somewhere.
SMILES,CSC inhib,Beta cell apopt,MPTP inh,GRIN3A LBD mod,SKKanGAS inh,Mdm2-MdmX inh
O=C(Nc1ccc(Cn2cccn2)cc1)c1ccc(COc2ccccc2Br)cc1,-19.3,-2.5,-1.9,30.4*,41.7,9.8
Cc1cc(C(C)(C)C)cc(C)c1S(=O)(=O)N1CC(=O)Nc2ccccc21,8.8,5.2,0.9,-1.3,-28.3,11.8
COc1ccc(OCCN2C(=O)c3ccccc3C2=O)c([N+](=O)[O-])c1,7.3,-7.1,-0.3,1.5,3.1,8.7
O=[N+]([O-])c1cccc(/C=N/n2cnnc2)c1,-1.4,81.7*,1.0,1.5,-8.0,27.5
CS(=O)(=O)c1cccc(C(=O)Nc2ccc(-c3nc4ccccc4[nH]3)cc2)c1,19.7,-7.1,-2.1,31.5*,2.9,28.2
O=C(COc1ccccc1Cl)Nc1cc(Cl)ccc1Oc1ccccc1,89.1*,5.6,4.7,-1.1,-7.9,-4.8
C/C(=N\Nc1nc(C)cc(-c2ccccc2)n1)c1ccccc1,-12.9,82.0*,0.7,-3.8,-5.4,8.8
C=CC1=C(C(=O)O)N2C(=O)C(NC(=O)Cc3ccccc3)C2SC1 (configuration not stated),-10.4,-8.5,-0.2,3.7,94.8*,20.3
CCCCc1c(-c2ccccc2Br)ncn1CCc1ccccc1OC,.,.,26.7,.,.,.
O=C(CC1S/C(=N/N=C/c2c[nH]c3ccccc23)NC1=O)Nc1ccccc1 (configuration not stated),2.2,-1.2,1.1,7.9,-5.1,28.1
CCOC(=O)c1ccc(NC(=O)CCNS(=O)(=O)c2cc(Br)cnc2N)cc1,6.0,-3.0,0.7,15.2*,1.4,-1.7
CC(C)C[C@@H](CN1CCCC1CN1C(=S)NC[C@@H]1Cc1ccc(O)cc1)N1C[C@H](Cc2ccc(O)cc2)N(CC2CCCCC2)C1=S (some centres not stated),.,.,0.6,33.2*,.,.
Cc1ccc(CNC(=O)c2[nH]c(C(F)(F)F)nc2-c2ccccc2)cc1,.,.,-0.9,.,.,.
O=C(Cc1ccccc1F)Nc1ccc(SC(F)F)cc1,25.0,2.6,10.6,-1.4,-5.3,-109.3
COc1ccc(NC(=O)NCc2ccc(Cl)cc2)cc1,7.1,0.4,-0.4,2.0,.,18.9
O=C(Nc1nc2ccc(F)cc2s1)c1ccc(N2CCCC2=O)cc1,-7.4,-1.6,-0.8,11.4*,-4.3,-42.3
O=C(Nc1ccccc1)Nc1nnc(Cc2ccccc2F)s1,34.8,-2.7,4.0,-4.5,-3.6,4.4
CCCCNC(=O)CCN1N=C(c2ccccc2)CCC1=O,-18.9,-0.4,0.6,-1.7,0.6,-12.7
O=C(/C=C/c1ccc(O)cc1)c1ccc(O)cc1O,31.5,-0.1,1.2,27.7*,8.8,27.1
O=C(NNc1ccccc1)C(=O)N1CCCCC1,110.8*,.,-0.6,-1.3,0.6,16.3
O=C(/C=C/c1cccc([N+](=O)[O-])c1)Nc1cccc(NC(=O)c2cccs2)c1,49.9,3.3,27.2,10.7*,8.8,21.6
CCCC1CC(C#N)N(N(C)C)C1=C(C#N)C#N (configuration not stated),-16.0,-2.8,1.4,-2.2,-3.4,-7.3
CC(OC(=O)CCN=C1NS(=O)(=O)c2ccccc21)C(=O)Nc1ccccc1F (configuration not stated),-12.5,.,-1.5,0.7,-5.9,-4.7
CN1CCC(OC(=O)c2cccc(Cl)c2)CC1,117.3*,-10.1,-0.5,1.2,-2.4,-0.1
CCOC(=O)c1sc2nc(-c3cccnc3)ccc2c1N,0.1,2.3,1.6,19.6*,-11.9,-319.6
SMILES,CSC inhib,Beta cell apopt,MPTP inh,GRIN3A LBD mod,SKKanGAS inh,Mdm2-MdmX inh
Cc1cc(C(=O)COC(=O)c2ccc[nH]c2=O)c(C)n1-c1ccccc1F,2.8,2.8,1.3,-0.7,3.7,-17.4
CCc1c(C2(O)CCCCC2)[nH]c2ncccc12,2.4,1.1,-2.3,-2.2,.,-25.7
O=C(Cn1c(CO)nc2ccccc21)Nc1ccc2c(c1)OCCCO2,.,-1.9,-2.9,-1.7,.,19.0
CC1=C/C(=N\OS(=O)(=O)c2ccccc2)C(C(C)C)=CC1=O,62.0,?,6.4,0.6,.,.
COc1ccc(NC(=O)COc2ccc(C)cc2)c([N+](=O)[O-])c1,-7.2,-2.5,.,12.8*,15.9,-60.3
CC[C@H]1OC(=O)[C@H](C)[C@@H](O[C@H]2C[C@@](C)(OC)[C@@H](O)[C@H](C)O2)[C@H](C)[C@@H](O[C@@H]2O[C@H](C)C[C@H](N(C)C)[C@H]2O)[C@](C)(O)C[C@@H](C)C(=NOCOCCOC)[C@H](C)[C@@H](O)[C@]1(C)O,1.0,-7.5,-5.0,0.6,107.4*,30.5
O=C(c1cc(-c2cccnc2)nc2ccccc12)N1CCN(S(=O)(=O)c2ccc(Cl)s2)CC1,.,.,-0.3,-1.3,.,.

# Screens (PubChem BioAssay)
